Results taken from ChEMBL document CHEMBL3988442, “University of Dundee, Small-Polar-MMV Screening Library” (2021).
About 960 (1.5%) of roughly 66,000 compounds showed an effect of 50% or more. The sample holds strong results, similar compounds and a random draw of the others, so the mix is not that of the screen.

System: Trypanosoma brucei
Assay: Trypanosoma brucei 72 hour study
Type: functional, organism-based
Design: scale not given: in the data most compounds retested in dose-response had high values

Structure (SMILES) | Percent Effect (30 µM, 30.03 µM) [%] | Percent Effect (30.3 µM, […]) [%]
CN1CCC(N2Cc3nc(N)ncc3C2=O)CC1 |  | -14.03
COc1ccc(NC(=O)c2cnc(C3CCN(C)CC3)nc2C)cc1 |  | -7.704
CCC1(CO)CCCN(Cc2nccn2Cc2ccccc2)C1 (stereo unspecified) | -5.033 | 
Cc1cc(CCC(N)=O)cc(C2CCCN2Cc2cnc(C)nc2)n1 (stereo unspecified) |  | -5.889
CCOC(=O)C1CCCCN1Cc1c[nH]nc1-c1cc2ccccc2o1 (stereo unspecified) |  | 58.53
CN(C)S(=O)(=O)N1CCC2(COCc3cnc(NCC4CC4)nc32)C1 (stereo unspecified) | -49.38 | 
COc1cccc(CNC(=O)CCC2=Nc3ccccc3S(=O)(=O)N2)c1 |  | 9.218
CCN(CC)CCn1c(=O)oc2ccccc21.Cl | -24.39 | 
CCOC(=O)C1(CCOC)CCN(Cc2nccn2CC)CC1 |  | -0.1521
Cn1cc(CN2CCOC3(CCCN(c4cccc(F)c4)C3)C2)cn1.O=C(O)C(F)(F)F.O=C(O)C(F)(F)F (stereo unspecified) |  | -12.05
CN1CCCC[C@@H]2[C@H]1[C@@H](c1ccccc1)CCN2S(=O)(=O)N1CCCC1 |  | 98.76
COC(=O)[C@H](CCSC)NC(=O)Cc1c(C)nn(-c2ccccc2)c1C | 101 | 
Cc1cccc2c1cnn2CCCNC(=O)C1CC1 |  | -16.1
CN1CCN(C(=O)C2CCCN(c3cccnn3)C2)CC1 (stereo unspecified) |  | 101
CC(C)Oc1ncc(C(=O)N2CCC(N(C)C)CC2)cc1Cl |  | 99.1
CCCN1CCCC(O)(c2nc(C)c(COc3ccccc3)s2)CC1 (stereo unspecified) |  | 37.82

Structure (SMILES) | Percent Effect (30 µM, 30.03 µM) [%] | Percent Effect (30.3 µM, […]) [%]
COCCn1cc(NC(=O)NCC(c2cccc(F)c2)N(C)C)cn1 (stereo unspecified) |  | 9.218
CS(=O)(=O)NCC1CCCN(C(=O)c2ccc(F)c(F)c2)C1 (stereo unspecified) |  | -25.29
COc1ccc2c(c1)CN(c1cc(N3CCCC3CO)ncn1)CC2 (stereo unspecified) |  | 27.38
O=C(Nc1ccccn1)NC1CCN(c2ccccc2OC(F)F)C1 (stereo unspecified) | -33.53 | 
COc1cccc(-c2nc(C)c(C(=O)N[C@@H](CCSC)C(=O)O)s2)c1 | -41.8 | 
Cc1cc(NCCN)nc2ccccc12.O=[N+]([O-])O |  | -46.24
Cc1nc(C)n(C2CCCN(C(=O)c3cscn3)C2)n1 (stereo unspecified) |  | -21.61
CNc1ncc2c(n1)CN(C1CCCC1)C2=O |  | -26.22
CN(C)C(=O)N[C@H]1CN(Cc2ccc3c(c2)OCO3)[C@@H]2CCCO[C@H]12.O=C(O)C(F)(F)F |  | -7.695
Cc1nc(O)cc(C2CCN(Cc3ccc(F)c(F)c3)C2)n1.O=C(O)CC(O)(CC(=O)O)C(=O)O (stereo unspecified) |  | 13.84
O=C(NCCc1ccn(-c2ccc(F)cc2)n1)C1CCCOC1 (stereo unspecified) |  | 101.3
Cc1ccc(N2CCC3(CN(Cc4ccncc4)CCC3(F)F)C2)nn1.O=C(O)C(F)(F)F.O=C(O)C(F)(F)F (stereo unspecified) |  | -39.6
CC(C)C(=O)NC1CC2(CCN(CC(=O)N(C)C)CC2)c2ccccc21.O=C(O)C(F)(F)F (stereo unspecified) |  | -88.42
Cc1ccc(-c2cc(-c3c(C)nn(CCO)c3C)c(C#N)c(N)n2)cc1 |  | 33.48
CCc1nnc2n1CCN(C(=O)CCOc1ccc(C)cc1C)C2 | -30.52 | 
